An excerpt weighted towards active compounds, which were near 17% of everything screened.
ATXN2 expr inh: Primary qHTS for Inhibitors of ATXN expression | HEK-293 ATXN2-luciferase reporter, luminescence, 24 h | Potency, µM (titrated, usually from 57 µM), without a hit: top-dose activity change, negative = inhibition, hits mostly inhibitors | 0.72% of 360,000 active; further: on the % scale 0 is the no-effect control and ±100 the full control effect; nearly all actives have a fitted effect of over 55% in size
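qHTS (up to 57 uM final) was run with 24 h compound exposure of reporter cells at 37 °C. Each well was multiplexed: SteadyGlo luminescence measured ATXN2-luciferase expression after a fluorogenic Gly-Phe-AFC viability readout (25 uM final).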
ATXN viability: Viability Counterscreen for Primary qHTS for Inhibitors of ATXN expression | S2 cells (HEK-293 line with an ATXN2-luciferase reporter) viability, CellTiter-Fluor protease fluorescence, 24 h | Potency, µM (doses to about 56.7 µM), hits mostly cytotoxic | 0.49% of 400,000 active; further: nearly all actives have a fitted effect of over 40% in size
HepG2 viability: qHTS for Inhibitors of TGF-b: Cytotox Counterscreen; HepG2 CAGA-GFP viability, ATP luminescence, 18 h; Potency, µM (series often up to 46.1 µM), for inactives: at the top dose activity change, negative = cytotoxicity, actives largely listed as cytotoxic; 0.76% of 410,000 active
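HepG2 CAGA-GFP cells (1000/well, DMEM with 1% FBS) received compound, then TGF-beta at 500 pg/mL final, and were incubated 18 hours at 37 degrees C. Viability was read by CellTiter-Glo luminescence. Media-only wells were set as complete cell-killing and DMSO as no toxicity.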
TGFb inhibitor: qHTS for Inhibitors of TGF-b. Potency, µM (highest dose often 46.1 µM), without a hit: at the top dose activity, negative = inhibition, actives largely listed as inhibitors. 1.2% of 410,000 active. AID 588855, 2011. HepG2 CAGA-GFP TGF-b/SMAD3 reporter, GFP fluorescence, 18 h; TGF-beta stimulated, 500 pg/mL final; further: on the % scale 0 is the no-effect control and ±100 the full control effect; nearly all actives have a fitted effect of over 65% in size
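Smad-responsive CAGA-GFP expression was quantified in HEPG2 cells exposed to compounds and 500 pg/mL final TGF-beta for 18 h at 37 degrees C; unstimulated wells defined full inhibition.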
DT40 TDP1 CPT: qHTS for Inhibitors of human tyrosyl-DNA phosphodiesterase 1 (TDP1): qHTS in cells in presence of CPT | chicken DT40 Tdp1-/-;hTDP1 cells + 20 nM CPT, ATP luminescence, 48 h | Potency, µM (series often up to 46.2 µM), for the others: at the highest dose activity change, negative = growth inhibition, hits mostly inhibitors | 12% of 420,000 active | AID 686979, 2013; further: on the % scale 0 is the no-effect control and ±100 the full control effect; nearly all actives have a fitted effect of over 55% in size
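Cell growth measured by CellTiter-Glo luminescence after a minimum 48 h, 37 C compound exposure with 20 nM CPT in Tdp1-knockout DT40 cells stably expressing hTDP1, seeded 400/well; qHTS titration format.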
DT40 TDP1 no CPT: qHTS for Inhibitors of human tyrosyl-DNA phosphodiesterase 1 (TDP1): qHTS in cells in absence of CPT; DT40 Tdp1-/- hTDP1 cells, no CPT, ATP luminescence, 48 h; Potency, µM (titrated, usually from 46.2 µM), for inactives: top-dose activity change, negative = growth inhibition, hits mostly inhibitors; 15% of 420,000 active; further: on the % scale 0 is the no-effect control and ±100 the full control effect; nearly all actives have a fitted effect of over 55% in size
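A cellular qHTS used chicken DT40 cells lacking endogenous Tdp1 but carrying stably transfected human TDP1. Compounds were applied without camptothecin, and cell growth kinetics were judged by ATP-dependent luminescence after ≥48 hr.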
Starred values were filed as active, the others as inactive; i = inactive; ? = inconclusive; nt = not tested or not shown. The call rests on the fitted dose curve; in most records, active means well fitted curve in the direction sought with a large enough effect; inconclusive means small, poorly fitted or top-dose-only effect, or another doubt; inactive means no such curve, though single readings can be large; an effect the other way counts as inactive or inconclusive. Potency means the concentration at half of the fitted maximal effect.

SMILES	ATXN2 expr inh	ATXN viability	HepG2 viability	TGFb inhibitor	DT40 TDP1 CPT	DT40 TDP1 no CPT
CCCn1c2ccc(C)cc2c2nnc(SCCN3CCCCC3)nc21	-11%	?	-16%	-5%	18µM*	21µM*
CCc1cc(=O)oc2cc3occ(C)c3cc12	4%	i	-19%	-1%	7%	?
CN1CCc2nc(NC(=O)c3cccc(S(=O)(=O)N4CCc5ccccc54)c3)sc2C1	-1%	i	-17%	0%	-10%	-16%
O=C(N/N=C/c1ccc2c(c1)OCO2)c1cc2ccccc2o1	-3%	i	-4%	-2%	5%	22%
CC(CC(=O)Nc1ccc(Br)cc1F)S(=O)(=O)c1ccc2c(c1)NC(=O)CO2 (stereo not drawn)	-2%	i	-11%	-16%	?	?
CCOC(=O)C1CCN(C(=O)c2ccc3c(=O)n4nc(Nc5cc(C)ccc5C)sc4nc3c2)CC1	-30%	i	-26%	13µM*	9.2µM*	18µM*
O=C(CC1N=C2c3ccccc3N=C(SCC(=O)Nc3cccc(Cl)c3)N2C1=O)NCc1cccs1 (stereo not drawn)	0%	?	-7%	?	?	23µM*
Cc1cc(C)c2c(c1)OC(=O)CC2c1ccc2c(c1)OCO2 (stereo not drawn)	10%	i	11%	-14%	-12%	-14%
CC(C)[C@H](NS(=O)(=O)c1ccc(Cl)cc1)C(=O)OCC(=O)NCCN1C(=O)CSC1=O	-4%	i	-1%	-1%	-2%	-15%
Cn1cnc([N+](=O)[O-])c1S(=O)(=O)Nc1ccccc1	1%	i	-24%	-5%	16µM*	15µM*
CCOc1ccc(S(=O)(=O)Nc2cccc(C(=O)NCC(c3ccccc3)N(C)C)c2)cc1 (stereo not drawn)	7%	i	-9%	?	23µM*	18µM*
Cc1cccc(C(=O)N[C@H](C(=O)Nc2nnc(C3CC3)s2)C(C)C)c1	4%	i	-33%	-6%	?	?
CCOC(=O)c1cc(C)n(CC2CCC(C(=O)Nc3ccc(Cl)cc3)CC2)c1C (stereo not drawn)	nt	nt	-25%	8.9µM*	18µM*	12µM*
CC1Cc2cc(S(=O)(=O)CCC(=O)Nc3cccc(F)c3)ccc2N1C(=O)C1CC1 (stereo not drawn)	nt	nt	-6%	-18%	?	?
CCOC(=O)N1CCN(C(=O)c2cc3c(=O)n(C)c4ccccc4c3n2C)CC1	1%	i	1%	14%	21µM*	16µM*
O=C(/C=C/c1ccc(F)cc1)N1CCCc2ccccc21	14%	i	-3%	-9%	?	18µM*
CC(=O)C1=C(C)OC(N)=C(C#N)C1c1cccnc1 (stereo not drawn)	3%	i	-5%	-2%	?	-27%
O=c1cc(-c2ccccc2)n2c(SCc3ccc(F)cc3)nnc2[nH]1	nt	nt	1%	-9%	15%	9%
C[C@]12c3[nH]c4cc(-c5ccco5)ccc4c3CCN1C(=O)[C@@H](CC(=O)NCc1ccco1)C[C@@H]2C(=O)N1CCCCC1	?	?	-25%	?	?	?
Cc1ccc2c(c1)c1c(n2CC(O)CN2CCC(C)CC2)CCCC1 (stereo not drawn)	nt	?	-63%	?	?	26µM*
CCOc1ccc(C(CC(=O)O)NS(=O)(=O)c2ccc(C)cc2)cc1OC (stereo not drawn)	2%	i	-8%	0%	21µM*	?
CC(=O)Nc1sc2c(c1-c1nc3ccccc3s1)CCN(C(C)C)C2	5.3µM*	?	-29%	?	2.3µM*	2.6µM*
CCC(=O)Nc1ccc(N2CCN(C(=O)c3ccco3)CC2)c(Cl)c1	-2%	i	2%	0%	-11%	?
CCCCC(=O)Nc1ccc(C(=O)Nc2ccc(S(=O)(=O)Nc3ccc(C)cc3)cc2)cc1	-1%	i	12%	8%	12%	4%
c1cn(CCCNC2CCCCCCC2)cn1	-22%	?	0%	15%	0%	3%
SMILES	ATXN2 expr inh	ATXN viability	HepG2 viability	TGFb inhibitor	DT40 TDP1 CPT	DT40 TDP1 no CPT
Cc1cc(-c2ccccc2)nnc1NCCN1CCOCC1	2%	i	-2%	-5%	1%	-5%
COc1ccc(NC(=O)c2sc3nc4c(cc3c2N)CN(C(C)C)CC4)c(OC)c1	?	?	-20%	-15%	23µM*	?
COc1ccc(C(=O)Cc2cc3ccccc3oc2=O)cc1	nt	i	-8%	11%	2%	-2%
CC(/C=C/c1ccccc1)=N\Nc1nc(C)cc(C)n1	22%	?	-26%	?	4.6µM*	5.2µM*
Cc1ccc(OCCCn2c(CCNC(=O)C3CCCCC3)nc3ccccc32)c(C)c1	6%	i	-8%	-8%	?	?
COc1ccccc1N1CCN(C(=O)COc2cccc3ccccc23)CC1	-6%	i	-23%	-1%	23µM*	?
COc1cccc(C2CC(c3ccccc3Cl)Nc3nc(N)nn32)c1 (stereo not drawn)	7%	i	-27%	-19%	1%	-10%
CCOC(=O)C1(CC2CC2)CCN(Cc2cnc(-c3ccccc3C)nc2)CC1	-15%	i	-27%	?	15µM*	18µM*
Nc1nc(N)c2cc(S(=O)(=O)c3ccc4ccccc4c3)ccc2n1	nt	i	-75%	?	?	1.8µM*
COc1cccc(-c2cc(NC=O)c3ncc(-c4ccc(OC)c(OC)c4)n3c2)c1	?	?	-27%	?	5.2µM*	4.1µM*
O=C(CCNS(=O)(=O)c1ccc2c(c1)CCN2C(=O)C1CC1)N1CCN(c2ccccc2F)CC1	0%	i	-12%	-1%	13µM*	12µM*
O=C1NC(NS(=O)(=O)c2ccccc2)(C(F)(F)F)C(=O)N1c1cccc(Cl)c1 (stereo not drawn)	-3%	i	-22%	1%	22%	-25%
